Test results published in PubChem BioAssay (Tox21).
Several values for one entry are separate records, joined by “and”; a condition that tells them apart may be missing. Equal entries are not always repeated. Records with an inconclusive call do not appear. More than one record can exist for a structure, and the calls need not agree. Activity calls are given as the source filed them. Unless noted, calls come from the whole dose curve; as a rule, active = well fitted curve in the direction sought with a large enough effect in the repeat runs; inconclusive = weak or mixed curves; inactive = no such curve, though single readings can be large; an effect the other way counts as inactive or inconclusive.

How the values were obtained:
[1] = molecular target: Retinoic acid receptor RXR-alpha (Homo sapiens) (UniProt P19793); test: qHTS assay to identify small molecule agonists of the RXR signaling pathway (AID 1159527; calls by dose curve; note: nearly all actives have a fitted effect of over 35% in size)
Summary of the method: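 Read-out: beta-lactamase FRET ratio (405 nm excitation, 460 and 530 nm emission) after 2 hr substrate loading at room temperature. Cells were RXR-alpha-UAS-bla HEK 293T treated with compounds for 16 hr in 2% charcoal-stripped FBS medium.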

[2] = qHTS assay to identify small molecule agonists of the RXR signaling pathway - cell viability counter screen (AID 1159529); note: nearly all actives have a fitted effect of over 50% in size
Summary of the method: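 HEK 293T RXRa-bla cells, 2% CS-FBS; 5 h settle; cpd 16 h 37 C, 5% CO2; CellTiter-Glo 30 min RT, luminescence. Tetraoctyl ammonium bromide as positive control.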

[3] = qHTS assay to identify small molecule antagonists of the retinoid acid receptor (RAR) signaling pathway - cell viability counter screen (AID 1159551); note: nearly all actives have a fitted effect of over 35% in size
Summary of the method: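 C3RL4 RARE-luciferase line; cpds + retinol 1 uM final, 6 h, 37 C/5% CO2; CellTiter-Glo ATP luminescence, 30 min RT.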

[4] = qHTS assay to identify small molecule antagonists of the estrogen related receptor (ERR) signaling pathway from Tox21 library - cell viability counter screen (AID 1224834); note: nearly all actives have a fitted effect of over 30% in size
Summary of the method: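 Multiplexed viability counter screen in ERR cells: 17.5 h compound exposure at 37 C, CellTiter-Fluor added, 30 min at 37 C/5% CO2, fluorescence read.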

[5] = qHTS assay to identify small molecule agonists of the constitutive androstane receptor (CAR) signaling pathway - cell viability counter screen (AID 1224836); note: nearly all actives have a fitted effect of over 45% in size
Summary of the method: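 HepG2-CYP2B6-hCAR, 2500 cells/well, 4 h pre-incubation; cpd 15 conc + PK11195 0.75 uM final; 23 h, 37 C/5% CO2; CellTiter-Fluor, fluorescence.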

[6] = qHTS assay to identify small molecule antagonists of the constitutive androstane receptor (CAR) signaling pathway - cell viability counter screen (AID 1224837); note: nearly all actives have a fitted effect of over 45% in size
Summary of the method: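 Read-out: CellTiter-Fluor fluorescence after 23 hr at 37 C/5% CO2. Cells: HepG2 double-stable for hCAR and CYP2B6-2.2kb. Compounds tested at 15 concentrations in the presence of CITCO, final concentration 50 nM.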

[7] = molecular target: Nuclear receptor subfamily 1 group I member 3 (Homo sapiens) (UniProt Q14994); test: qHTS assay to identify small molecule antagonists of the constitutive androstane receptor (CAR) signaling pathway (AID 1224838);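 note: HepG2 cells stably expressing hCAR with CYP2B6 luciferase reporter stimulated by CITCO; nearly all actives have a fitted effect of over 40% in size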
Summary of the method: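 Read-out: ONE-Glo luciferase luminescence after 30 min at room temperature. HepG2-CYP2B6-hCAR double-stable cells, compounds in 15-point titration plus 50 nM CITCO final, 24 h at 37 C/5% CO2.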

[8] = molecular target: Nuclear receptor subfamily 1 group I member 3 (Homo sapiens) (UniProt Q14994); test: qHTS assay to identify small molecule agonists of the constitutive androstane receptor (CAR) signaling pathway (AID 1224839); note: nearly all actives have a fitted effect of over 15% in size; note: potency is the fitted concentration of half-maximal effect;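 for activation: HepG2 cells stably carrying human CAR and a CYP2B6 luciferase reporter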
Summary of the method: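 HepG2-CYP2B6-hCAR cells, 2500/well, 4 h pre-incubation; compounds 15 conc.; PK11195 0.75 uM final; 24 h, 37 C/5% CO2; ONE-Glo luciferase read.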

[9] = qHTS assay to identify small molecule antagonists of the estrogen related receptor signaling pathway with the pleiotropic PPARgamma coactivator (PGC) from Tox21 10K library - cell viability counter screen (AID 1224840; active = well fitted cell-killing curve with a large enough effect in the repeat runs, not every such curve was filed as active; note: nearly all actives have a fitted effect of over 40% in size)
Summary of the method: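 Fluorescence read-out of CellTiter-Fluor viability reagent, added after cells had been exposed to compound in DMSO for 17.5 h at 37 C; 30 min development at 37 C/5% CO2. Cells: PGC/ERR line, 2,000/well.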

[10] = molecular target: Thyrotropin receptor (Homo sapiens) (UniProt P16473); test: qHTS assay to identify small molecule agonists of the thyroid stimulating hormone receptor (TSHR) signaling pathway (AID 1224843; calls by dose curve; note: nearly all actives have a fitted effect of over 45% in size)
Summary of the method: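 HEK293/TSHR, 800 cells/well; cpd 30 min RT; add cAMP-d2 + anti-cAMP-cryptate, 1 h RT; fluorescence read on plate reader. 15-pt titration, n=3.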

[11] = qHTS assay to identify small molecule agonists of the hypoxia (HIF-1) signaling pathway - cell viability counter screen (AID 1224844; calls by dose curve; note: nearly all actives have a fitted effect of over 50% in size)
Summary of the method: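 CellTiter-Glo luminescence read-out, 30 min RT, taken in the same wells as the beta-lactamase HRE reporter assay; HRE-bla ME-180 cells, 0.5% dialyzed FBS, 17 hr compound treatment at 37C, 5% CO2.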

[12] = qHTS assay to identify small molecule agonists of H2AX (AID 1224845; active = well fitted activation curve with a large enough effect in the signal ratio in the repeat runs, not every such curve was filed as active; the % refers to the signal ratio)
Summary of the method: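 Wild-type CHO-K1 cells, plated overnight, exposed 3hr at 37C to 15 concentrations (0.76% DMSO final). Lysed, then HTRF anti-pH2AX (S139) cryptate and anti-H2AX-d2 antibodies, 24 hr room temperature; 665/620 nm emission read.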

[13] = qHTS assay to identify small molecule agonists of the hypoxia (HIF-1) signaling pathway (AID 1224846; active = well fitted activation curve with a large enough effect in the signal ratio in the repeat runs, not every such curve was filed as active; the % refers to the signal ratio)
Summary of the method: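 Beta-lactamase FRET read-out (CCF4-AM substrate) from ME-180 cells carrying an HRE-driven bla reporter, after 17 hrs compound exposure at 37C/5% CO2. Cells were seeded at 2,000 per well in 0.5% dialyzed FBS medium and preincubated 5 hrs.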

[14] = qHTS assay to identify small molecule agonists of H2AX - cell viability counter screen (AID 1224847; calls by dose curve; note: nearly all actives have a fitted effect of over 30% in size; note: potency is the fitted concentration of half-maximal effect)
Summary of the method: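 Cells plated first: CHO-K1, 1000 per well in 10% FBS medium, incubated overnight at 37C. Then 15-point compound titration added (final DMSO 0.76%) for 3 hr. Finally CellTiter-Glo added and luminescence read.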

[15] = qHTS assay to identify small molecule agonists of the retinoic acid receptor (RAR) signaling pathway (AID 1159553); settings: C3RL4 RARE luciferase reporter, agonist, 6 h; activation: at 73.3 µM (top of the series) unless noted
Summary of the method: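 RARE-luc C3RL4 cells; overnight attachment 37 C/5% CO2; compound (DMSO) 6 hr; luciferase reagent, 30 min RT; luminescence read-out.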

[16] = molecular target: Luciferin 4-monooxygenase (Photinus pyralis) (UniProt P08659); test: qHTS assay to identify small molecule inhibitors of firefly luciferase (AID 1224835); note: nearly all actives have a fitted effect of over 25% in size
Summary of the method: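 Biochemical qHTS: compounds run as interplate titrations against purified firefly enzyme, with D-luciferin and ATP each at its KM concentration. Light output recorded by CCD imaging.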

[17] = qHTS assay to identify small molecule antagonists of the estrogen related receptor signaling pathway with the pleiotropic PPARgamma coactivator (PGC) from Tox21 10K library (AID 1224841; call rule not given here; note: actives are mostly falling curves and most rising ones were filed inactive; nearly all actives have a fitted effect of over 50% in size; note: potency is the fitted concentration of half-maximal effect)
Summary of the method: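 Luminescence read-out (One-Glo luciferase reagent, 30 min at room temperature) from PGC/ERR cells exposed to DMSO-dissolved test compounds for 18 h at 37 C; cells, 2,000 per well, had been preincubated 6 h before compound transfer.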

[18] = qHTS assay to identify small molecule antagonists of the retinoic acid receptor (RAR) signaling pathway (AID 1159552; note: nearly all actives have a fitted effect of over 50% in size)
Summary of the method: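 Cells of the C3RL4 line were seeded, incubated overnight, then dosed with compounds in DMSO followed immediately by retinol (1 uM final). Six hours later luciferase detection reagent went in; signal was measured after 30 min at RT.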

Measured: Potency

Chain of Thyrotropin receptor (Homo sapiens) (P16473 whole entry, looked up): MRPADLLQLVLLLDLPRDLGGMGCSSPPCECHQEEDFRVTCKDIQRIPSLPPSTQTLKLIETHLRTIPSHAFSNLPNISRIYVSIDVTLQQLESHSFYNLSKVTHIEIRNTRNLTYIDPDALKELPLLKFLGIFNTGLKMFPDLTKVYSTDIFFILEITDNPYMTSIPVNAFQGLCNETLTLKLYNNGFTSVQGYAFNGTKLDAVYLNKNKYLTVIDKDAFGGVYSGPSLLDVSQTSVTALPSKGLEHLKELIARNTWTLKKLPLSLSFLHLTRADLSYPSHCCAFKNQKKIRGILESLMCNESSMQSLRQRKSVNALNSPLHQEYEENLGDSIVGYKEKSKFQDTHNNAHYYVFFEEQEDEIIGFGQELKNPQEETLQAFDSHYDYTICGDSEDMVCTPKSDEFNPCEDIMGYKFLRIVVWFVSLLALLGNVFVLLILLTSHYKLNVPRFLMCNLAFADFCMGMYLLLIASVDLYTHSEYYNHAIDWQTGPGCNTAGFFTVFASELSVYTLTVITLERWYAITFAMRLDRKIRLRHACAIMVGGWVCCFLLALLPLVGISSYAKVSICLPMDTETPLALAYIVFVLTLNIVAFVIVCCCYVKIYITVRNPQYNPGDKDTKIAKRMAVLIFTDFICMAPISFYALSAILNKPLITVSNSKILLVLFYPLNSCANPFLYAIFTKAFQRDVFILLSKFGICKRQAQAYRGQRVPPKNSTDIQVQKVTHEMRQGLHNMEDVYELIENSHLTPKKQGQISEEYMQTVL
Chain of Nuclear receptor subfamily 1 group I member 3 (Homo sapiens) (Q14994 whole entry, looked up): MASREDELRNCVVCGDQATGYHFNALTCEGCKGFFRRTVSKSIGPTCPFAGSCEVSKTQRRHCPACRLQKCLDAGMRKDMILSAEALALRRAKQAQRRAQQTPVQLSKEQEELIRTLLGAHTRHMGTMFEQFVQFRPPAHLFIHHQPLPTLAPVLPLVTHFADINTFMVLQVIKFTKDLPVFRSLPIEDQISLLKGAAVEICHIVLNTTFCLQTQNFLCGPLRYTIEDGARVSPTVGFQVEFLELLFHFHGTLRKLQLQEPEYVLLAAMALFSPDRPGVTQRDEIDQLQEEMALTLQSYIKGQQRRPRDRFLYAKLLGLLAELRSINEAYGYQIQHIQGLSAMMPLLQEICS
Chain of Retinoic acid receptor RXR-alpha (Homo sapiens) (P19793 whole entry, looked up): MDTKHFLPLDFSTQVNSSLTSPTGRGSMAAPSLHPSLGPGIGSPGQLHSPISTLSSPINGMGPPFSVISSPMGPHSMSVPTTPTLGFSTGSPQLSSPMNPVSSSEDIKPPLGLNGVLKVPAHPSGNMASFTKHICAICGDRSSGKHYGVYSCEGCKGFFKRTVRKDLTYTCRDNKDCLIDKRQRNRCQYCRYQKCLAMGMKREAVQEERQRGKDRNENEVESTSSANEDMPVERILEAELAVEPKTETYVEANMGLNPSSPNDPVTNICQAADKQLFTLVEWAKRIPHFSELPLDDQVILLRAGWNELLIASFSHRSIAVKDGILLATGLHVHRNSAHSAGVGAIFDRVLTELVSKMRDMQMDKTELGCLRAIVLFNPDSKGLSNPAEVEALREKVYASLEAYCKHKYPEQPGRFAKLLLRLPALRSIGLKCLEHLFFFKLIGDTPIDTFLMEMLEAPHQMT
Chain of Luciferin 4-monooxygenase (Photinus pyralis) (P08659 whole entry, looked up): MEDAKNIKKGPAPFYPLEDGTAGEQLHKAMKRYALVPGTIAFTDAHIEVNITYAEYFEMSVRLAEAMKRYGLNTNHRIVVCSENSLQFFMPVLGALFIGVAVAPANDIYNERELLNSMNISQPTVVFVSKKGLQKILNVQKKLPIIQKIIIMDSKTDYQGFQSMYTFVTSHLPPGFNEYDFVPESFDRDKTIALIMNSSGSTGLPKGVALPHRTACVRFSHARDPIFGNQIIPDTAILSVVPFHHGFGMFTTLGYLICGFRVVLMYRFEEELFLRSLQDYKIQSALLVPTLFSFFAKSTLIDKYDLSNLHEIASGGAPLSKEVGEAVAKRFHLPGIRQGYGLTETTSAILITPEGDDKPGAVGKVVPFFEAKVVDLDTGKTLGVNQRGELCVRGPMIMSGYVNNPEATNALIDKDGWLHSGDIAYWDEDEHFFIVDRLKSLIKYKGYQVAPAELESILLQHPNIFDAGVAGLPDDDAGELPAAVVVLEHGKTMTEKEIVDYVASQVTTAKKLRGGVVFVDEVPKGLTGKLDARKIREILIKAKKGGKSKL

CCNc1nc(NC(C)C)nc(SC)n1
active: [8] 48.6 µM
not listed: [15] | [16] | [17] | [18]
inactive: all other assays above

COC(=O)NC(=S)Nc1ccccc1NC(=S)NC(=O)OC
not listed: [10] | [15] | [16] | [17] | [18]
inactive: all other assays above

CC(C)=C[C@@H]1[C@@H](C(=O)OCc2coc(Cc3ccccc3)c2)C1(C)C
17.2 µM (active) and inactive: [8]
not listed: [1] | [10] | [16] | [17] | [18]
inactive: all other assays above

CC1OC(C)OC(C)O1 (configuration not stated)
not listed: [7] | [8] | [10] | [15] | [18]
inactive: all other assays above

ClCc1cccnc1
not listed: [12] | [15] | [16] | [17] | [18]
inactive: all other assays above

O=S(=O)(c1ccc(Cl)cc1)c1cc(Cl)c(Cl)cc1Cl
active: [8] 30.6 µM and 27.3 µM | [14] 89.6 µM
not listed: [1] | [10] | [12] | [16] | [17] | [18]
inactive: all other assays above

CCN(CC)c1ccccc1
inactive: [1] | [2] | [3] | [4] | [5] | [6] | [9] | [11] | [13] | [14]

CCCCN(CCCC)SN(C)C(=O)Oc1cccc2c1OC(C)(C)C2
inactive: [3] | [4] | [5] | [6] | [7] | [9] | [10] | [11] | [13]

C=CCO
not listed: [15] | [16] | [17] | [18]
inactive: all other assays above

CCC(C)(CC)c1cc(NC(=O)c2c(OC)cccc2OC)on1
30.7 µM (active) and inactive: [17]
not listed: [1] | [4] | [10] | [12]
inactive: all other assays above

C1CN2CCN1CC2
not listed: [1] | [12] | [17] | [18]
inactive: all other assays above

CCN(CC)CCO
not listed: [1] | [10] | [12] | [15] | [17] | [18]
inactive: all other assays above

COC(=O)c1ccccc1C(=O)OC
38.8 µM (active) and inactive: [17]
not listed: [1] | [10] | [18]
inactive: all other assays above

Cc1ccc(N)cc1N
active: [8] 53 µM
not listed: [1] | [10] | [12] | [15] | [16] | [18]
inactive: all other assays above

[N-]=[N+]=[N-]
not listed: [15] | [16] | [17] | [18]
inactive: all other assays above

Cc1ccc([N+](=O)[O-])cc1C
not listed: [1] | [10] | [17] | [18]
inactive: all other assays above

Cc1cccc([N+](=O)[O-])c1
not listed: [1] | [7] | [8] | [10] | [12] | [16] | [18]
inactive: all other assays above

CCOC(=O)c1ccccc1C(=O)OCC
not listed: [1] | [10] | [18]
inactive: all other assays above
